Reference: PubChem BioAssay (NCI)
Values joined by “and” are separate entries in the source; they are usually repeats but may differ in a detail not shown here. Equal entries are not always repeated. Compounds without any hit were thinned out: in the full panel of roughly 83,000, 20% have a hit.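 Interpretation: 100, growth as untreated; towards 0, rising growth inhibition; 0, no net growth; 0 to -100, cell death. Compounds scoring below 10 were considered active.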 Values without a mark were called inactive. Active and inactive are the calls of the source.

These molecules were tested on HL-60(TB) leukemia (assay: NCI-60 one-dose screen, 48 h (100 = growth as untreated, 0 = no growth, -100 = all killed)). Conditions: 10 µM unless noted.
Protocol: Growth inhibition of the HL-60(TB) human tumor cell line is measured as a screen for anti-cancer activity. Cells are grown in 96 well plates and exposed to the test compound for 48 hours. Compounds are tested at a single concentration, which is 10^-5 M for most compounds. The reported endpoint is percent growth (GI% or GIPRCNT), where numbers from 0 - 100% represent growth inhibition, and numbers from -100% - 0 represent cell death. For example, a value of 40 represents 60% growth inhibition. A value of 0 means no net growth occurred over the course of the experiment. A value of -40 indicates 40% of cells at the beginning of the experiment died by the end of the experiment. A value of -100 means all cells are dead at the end of the experiment.
NCI-60 Human Tumor Cell Lines Screen was performed using the standard one-dose NCI protocol, which is described in more detail at https://dtp.cancer.gov/discovery_development/nci-60/default.htm.
Compounds with GIPRCNT values below 10 were considered active. Activity score was based on GIPRCNT using the following formula: […]
Score is 0 for GIPRCNT values of 100 or above, 50 for GIPRCNT values of 0, and 100 for GIPRCNT values of -100.
With `C/C(Cc1ccc(Cl)cc1)=C(/c1ccc(Cl)cc1)c1ccc(OCCN(C)C)cc1` the growth was -10.1% (active).
`O=C(CCCCC1CCSS1)Nc1ncnc2n[nH]c(-c3ccc(Oc4ccccc4)cc3)c12` (stereo not given) gave a growth of 78.8%.
`CC(=O)c1c(C)c2cnc(Nc3ccc(N4CCNCC4)cn3)nc2n(C2CCCC2)c1=O` showed a growth of 21.8%.
`CCCCn1cnc2c(=O)[nH]cnc21` gave a growth of 108%.
`COc1ccc2c(c1)C(=O)/C(=C/c1ccc([N+](=O)[O-])o1)O2` was tested, and the growth was -42.3% (active).
For `CC1(C)CC[C@]2(C(=O)NCCNCCN)CC[C@]3(C)C(=CC[C@@H]4[C@@]5(C)CCC(=O)C(C)(C)[C@@H]5CC[C@]43C)[C@@H]2C1`, the growth was -52.9% (active).
In the case of `CN(C)CCCn1c(=O)c2ccccc2c2cnc3[nH]ccc3c21`, the growth is reported as 5.9% (active).
Work on `CS(=O)(=O)Nc1ccc([N+](=O)[O-])cc1Oc1ccccc1` yielded a growth of 92.9%.
In the case of `O=c1[nH]c2cc(Cl)c(Cl)cc2o1`, the growth is reported as 120%.
In the case of `c1ccc(OCC[P+](c2ccccc2)(c2ccccc2)c2ccccc2)cc1`, the growth is reported as -19.4% (active).
`OCc1cnccc1NC12CC3CC(CC(C3)C1)C2` showed a growth of 85.3%.
Molecule `COc1cc(NC(=O)CCl)ccc(=O)c1` has a growth of 77.1%.
`COC(=O)c1ccc(CSc2nnc(-c3c(C)nc4ccc(C)cn34)o2)cc1` gave a growth of 97.5%.
In the case of `c1cnc2[nH]cc(-c3csc(-c4cn(CCCN5CCOCC5)c5ccccc45)n3)c2c1`, the growth is reported as 35.8%.
With `O=C(O)c1[nH]c(=O)[nH]c(=O)c1[N+](=O)[O-]` the growth was 127%.
Molecule `OC(COc1ccccc1Cl)COc1ccccc1Cl` has a growth of 94.3%.
With `COc1ccc(-n2nc(C(=O)Nc3ccc(F)cc3)nc2-c2cc(OC)c(OC)c(OC)c2)cc1` the growth was 91.5%.
For `O=C(Nc1ccc(-c2nc3cc4ccccc4cc3[nH]2)cc1)c1cccc(Br)c1`, the growth was 42.3%.
`CCC1=C[C@@H]2CN(C1)Cc1c([nH]c3ccccc13)[C@@](C(=O)OC)(c1cc3c(cc1OC)N(C=O)[C@H]1[C@@](O)(C(=O)OC)[C@H](OC(C)=O)[C@]4(CC)[C@@H]5C[C@@H]5CN5CC[C@]31[C@@H]54)C2` was tested, and the growth was -19.4% (active).
For `Cc1ccc(C2=Nc3c(N)ncnc3NC(c3ccc4c(c3)OCO4)C2)cc1` (stereo not given), the growth was 33.2%.
Work on `C=CCN(/C=C/CN(CC=C)CC=C)CC=C` yielded a growth of 102%.
In the case of `CC1Cc2ccccc2N1C(=O)c1ccc(C(=O)c2ccccc2)cc1` (stereo not given), the growth is reported as -11.1% (active).
`CCN1C(=O)N[C@H]2[C@@H]3NC(=O)c4ccc(Cl)n4[C@@H]3C[C@]21O` was tested, and the growth was -20.6% (active).
In the case of `CNC(=O)c1ccccc1Nc1nc(Nc2ccc3c(c2OC)CCC[C@H](N2CCN(CCO)CC2)C3)ncc1Cl`, the growth is reported as -45.7% (active).
For `COC(=O)c1cc(-c2ccc(C)cc2)n(C(=O)CSc2nc3sc(C(N)=O)c(C)c3c(=O)n2Cc2ccccc2)n1`, the growth was 106%.
Work on `COc1cc(NCCCCN=C(N)N)c2ncccc2c1` yielded a growth of 103%.
`CCN(CC)C(=O)O/N=C(/C)c1ccccc1` showed a growth of 95.5%.
`O=C1NC(=C(Cl)Cl)/C(=N/S(=O)(=O)N2CCC(C3(C(F)(F)F)N=N3)CC2)N1` was tested, and the growth was 77%.
`Cn1cc(C(=O)c2nc(-c3c[nH]c4ccccc34)no2)c2cc(F)ccc21` was tested, and the growth was -6.73% (active).
In the case of `Cc1ccc(NC(=O)c2ccc(CN3CCN(C)CC3)cc2)cc1Nc1nccc(-c2cccnc2)n1`, the growth is reported as 107% and 89.8%.
For `CN1CCN(Cc2ccc(NC(=O)c3ccc(C#N)c(C#Cc4cnc(N)c5ncccc45)c3)cc2C(F)(F)F)CC1`, the growth was 60.8%.
In the case of `Cc1nc2ccccc2c2nnc(SCC(=O)N(Cc3ccccc3)c3ccccc3)n12`, the growth is reported as 105%.
For `CC1(C)S(=O)(=O)OCCOS1(=O)=O`, the growth was 95.6%.
Work on `Cc1cccc(CO)c1` yielded a growth of 109%.
With `Nc1c(C(=O)Nc2ccccc2)sc2nc3c(cc12)C(O)CCC3` (stereo not given) the growth was -8.34% (active).
For `CC1(C)CC[C@]2(C(N)=O)CC[C@]3(C)C(=CC[C@@H]4[C@@]5(C)C/C(=C/c6ccncc6)C(=O)C(C)(C)[C@@H]5CC[C@]43C)[C@@H]2C1`, the growth was -19.2% [100 µM] (active).
`COc1ccc(/C=C2\CCCC3=C2N=C2SC(C)=CN2C3c2ccc(OC)cc2)cc1` (stereo not given) was tested, and the growth was 76.2%.
In the case of `OCCN1CCN(CC/C=C2\c3ccccc3Sc3ccc(Cl)cc32)CC1`, the growth is reported as 14.2% and 19.5%.
`Nc1ccc(S(=O)(=O)O)c2ccc(N=Nc3ccc(N=Nc4ccc(S(=O)(=O)O)cc4)c4ccccc34)c(O)c12` showed a growth of 70.5%.
For `O=C(Cn1cc(CN2C(=O)c3ccccc3S2(=O)=O)nn1)Nc1nc2ccccc2s1`, the growth was 113%.
